Results as given in PubChem BioAssay AID602433 (Southern Research Specialized Biocontainment Screening …, 2012).
Results with a measured potency or affinity are listed apart. Records with an inconclusive call do not appear. A number with no mark means an inactive call. The rule behind the calls is not given here.

Assay: THP-1 cell cytotoxicity, cytotoxicity control, set 6 (AID 602433)
Conditions: THP-1 cell viability, cytotoxicity CC50; series mostly up to 100 µM; viability: at the top concentration

Compared with `COC(=O)C(Cc1ccccc1)NC(=O)CSc1nc2ccccc2c(=O)[nH]1` (stereo not drawn), `O=C(NCc1ccc(C(=O)N2CCN(c3ccccc3)CC2)cc1)NC1CCCCC1` is higher in “viability” value: 81.6% for the first, 82.6% for the second.

First: O=C(CSc1nc2c(c(=O)[nH]1)CCCC2)NC1CCCCC1
Second: O=C(CSc1nc2c(c(=O)[nH]1)CCC2)NC1CCCCC1
The “viability” value of the first is lower: 94.3% for the first, 98.8% for the second.

Going from `O=C(c1ccc(CNc2c(N3CCCC3)c(=O)c2=O)cc1)N1CCC(c2ccccc2)CC1` to `O=C(c1ccc(CNc2c(N3CCCC3)c(=O)c2=O)cc1)N1CCN(c2ccccc2)CC1`, the “viability” value rises from 99.5% to 99.7%.

Going from `O=C(c1ccc(CNc2c(N3CCOCC3)c(=O)c2=O)cc1)N1CCN(c2ccccc2)CC1` to `CC(C)CCNC(=O)CSc1nc2c(c(=O)[nH]1)CCCCC2`, the “viability” value rises from 92.5% to 96%.
